# Source: ChEMBL document CHEMBL1961873, “Compounds: GSK PKIS; Assays: Nanosyn kinase panel” (2012)
# Columns and labels:
# [1] = biological target: Mitogen-activated protein kinase kinase kinase kinase 4 (Homo sapiens) (UniProt O95819); conditions: at 1 µM;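 note: reported figure is an averaged inhibition value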
# [2] = biological target: Dual specificity mitogen-activated protein kinase kinase 1 (Homo sapiens) (UniProt Q02750); conditions: at 0.1 µM
# [3] = biological target: Dual specificity mitogen-activated protein kinase kinase 1 (Homo sapiens) (UniProt Q02750); conditions: at 1 µM
# [4] = biological target: Misshapen-like kinase 1 (Homo sapiens) (UniProt Q8N4C8); conditions: at 0.1 µM
# Misshapen-like kinase 1 (Homo sapiens), sequence (Q8N4C8 whole entry, looked up): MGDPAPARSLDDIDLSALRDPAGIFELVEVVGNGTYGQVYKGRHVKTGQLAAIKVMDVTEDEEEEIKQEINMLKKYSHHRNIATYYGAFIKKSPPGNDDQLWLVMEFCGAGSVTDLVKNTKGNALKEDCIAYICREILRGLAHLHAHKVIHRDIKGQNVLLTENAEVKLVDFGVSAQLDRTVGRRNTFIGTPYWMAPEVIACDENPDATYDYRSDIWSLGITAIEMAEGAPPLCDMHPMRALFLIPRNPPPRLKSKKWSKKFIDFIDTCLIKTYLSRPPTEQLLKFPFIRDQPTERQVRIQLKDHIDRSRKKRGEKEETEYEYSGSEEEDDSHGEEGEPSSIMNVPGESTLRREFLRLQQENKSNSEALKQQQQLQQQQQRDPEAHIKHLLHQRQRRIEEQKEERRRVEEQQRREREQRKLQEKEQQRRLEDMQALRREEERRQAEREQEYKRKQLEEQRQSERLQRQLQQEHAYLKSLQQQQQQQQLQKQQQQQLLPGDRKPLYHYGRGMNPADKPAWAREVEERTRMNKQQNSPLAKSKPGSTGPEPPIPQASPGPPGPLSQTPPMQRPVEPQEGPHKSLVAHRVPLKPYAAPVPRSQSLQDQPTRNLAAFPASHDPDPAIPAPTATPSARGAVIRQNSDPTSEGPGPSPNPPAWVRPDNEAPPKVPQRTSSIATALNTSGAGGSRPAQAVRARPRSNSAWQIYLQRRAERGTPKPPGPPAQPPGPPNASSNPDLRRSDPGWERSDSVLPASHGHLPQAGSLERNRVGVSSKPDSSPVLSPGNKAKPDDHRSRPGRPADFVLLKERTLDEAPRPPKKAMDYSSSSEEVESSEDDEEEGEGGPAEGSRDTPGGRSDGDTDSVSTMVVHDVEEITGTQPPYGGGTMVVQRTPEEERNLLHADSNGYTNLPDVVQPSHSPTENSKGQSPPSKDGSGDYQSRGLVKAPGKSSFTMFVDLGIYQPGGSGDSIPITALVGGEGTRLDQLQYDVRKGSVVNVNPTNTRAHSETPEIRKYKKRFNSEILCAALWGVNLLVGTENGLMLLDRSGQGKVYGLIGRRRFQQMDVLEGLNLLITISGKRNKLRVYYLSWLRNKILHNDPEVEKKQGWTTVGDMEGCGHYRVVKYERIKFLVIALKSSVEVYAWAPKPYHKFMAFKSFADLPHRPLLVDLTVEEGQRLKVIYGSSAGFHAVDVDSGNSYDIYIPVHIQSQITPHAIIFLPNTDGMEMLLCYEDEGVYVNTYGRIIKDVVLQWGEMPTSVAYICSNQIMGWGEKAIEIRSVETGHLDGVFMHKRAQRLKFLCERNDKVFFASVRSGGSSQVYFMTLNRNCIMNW
# [5] = biological target: Misshapen-like kinase 1 (Homo sapiens) (UniProt Q8N4C8); conditions: at 1 µM
# [6] = biological target: T1, Serine/threonine-protein kinase 4 (Homo sapiens) (UniProt Q13043); conditions: at 0.1 µM
# T1 sequence (whole entry): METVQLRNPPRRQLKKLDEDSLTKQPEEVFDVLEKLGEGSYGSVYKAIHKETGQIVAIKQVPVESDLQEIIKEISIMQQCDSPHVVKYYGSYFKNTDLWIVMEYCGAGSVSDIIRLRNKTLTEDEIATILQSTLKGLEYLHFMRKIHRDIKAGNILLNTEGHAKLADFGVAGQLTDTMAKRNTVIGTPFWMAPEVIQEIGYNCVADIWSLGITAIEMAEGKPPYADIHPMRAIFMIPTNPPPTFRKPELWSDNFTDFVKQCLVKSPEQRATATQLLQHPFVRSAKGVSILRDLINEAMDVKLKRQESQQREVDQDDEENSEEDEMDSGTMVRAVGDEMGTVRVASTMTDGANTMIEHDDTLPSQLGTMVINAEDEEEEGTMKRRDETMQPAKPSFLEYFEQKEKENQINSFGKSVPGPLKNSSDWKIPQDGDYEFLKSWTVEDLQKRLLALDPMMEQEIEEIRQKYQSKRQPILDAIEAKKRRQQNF
# [7] = biological target: T1, Serine/threonine-protein kinase 4 (Homo sapiens); conditions: at 1 µM
# [8] = biological target: T2, Serine/threonine-protein kinase 3 (Homo sapiens) (UniProt Q13188); conditions: at 0.1 µM
# T2 sequence (whole entry): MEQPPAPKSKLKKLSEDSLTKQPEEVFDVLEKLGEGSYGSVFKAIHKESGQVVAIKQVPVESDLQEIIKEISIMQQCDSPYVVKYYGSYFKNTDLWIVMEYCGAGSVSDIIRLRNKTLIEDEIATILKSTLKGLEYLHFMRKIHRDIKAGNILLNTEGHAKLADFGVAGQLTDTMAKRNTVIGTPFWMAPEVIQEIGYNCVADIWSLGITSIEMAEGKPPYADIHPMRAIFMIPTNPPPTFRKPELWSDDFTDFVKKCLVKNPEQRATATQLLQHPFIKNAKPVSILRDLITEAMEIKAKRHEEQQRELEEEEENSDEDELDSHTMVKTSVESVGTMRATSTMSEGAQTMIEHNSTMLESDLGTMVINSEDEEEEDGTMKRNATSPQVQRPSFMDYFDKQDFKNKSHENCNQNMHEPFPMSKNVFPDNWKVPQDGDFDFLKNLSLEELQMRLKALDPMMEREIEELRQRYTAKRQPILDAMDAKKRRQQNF
# [9] = biological target: T2, Serine/threonine-protein kinase 3 (Homo sapiens); conditions: at 1 µM
# [10] = biological target: Serine/threonine-protein kinase 26 (Homo sapiens) (UniProt Q9P289); conditions: at 0.1 µM
# Serine/threonine-protein kinase 26 (Homo sapiens), sequence (Q9P289 2-416 limits assumed): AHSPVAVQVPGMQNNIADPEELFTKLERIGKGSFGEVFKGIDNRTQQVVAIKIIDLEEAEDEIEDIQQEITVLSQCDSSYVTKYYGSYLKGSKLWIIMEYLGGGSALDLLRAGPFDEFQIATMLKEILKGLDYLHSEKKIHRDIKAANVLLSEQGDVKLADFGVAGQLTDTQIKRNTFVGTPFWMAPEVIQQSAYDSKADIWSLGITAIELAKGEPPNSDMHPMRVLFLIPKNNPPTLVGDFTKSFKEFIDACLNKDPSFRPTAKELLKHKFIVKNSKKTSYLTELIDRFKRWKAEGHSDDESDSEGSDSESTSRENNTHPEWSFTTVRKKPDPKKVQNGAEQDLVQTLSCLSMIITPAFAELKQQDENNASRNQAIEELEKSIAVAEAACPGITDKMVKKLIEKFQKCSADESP
# Mitogen-activated protein kinase kinase kinase kinase 4 (Homo sapiens), sequence (O95819 2-1239 limits assumed): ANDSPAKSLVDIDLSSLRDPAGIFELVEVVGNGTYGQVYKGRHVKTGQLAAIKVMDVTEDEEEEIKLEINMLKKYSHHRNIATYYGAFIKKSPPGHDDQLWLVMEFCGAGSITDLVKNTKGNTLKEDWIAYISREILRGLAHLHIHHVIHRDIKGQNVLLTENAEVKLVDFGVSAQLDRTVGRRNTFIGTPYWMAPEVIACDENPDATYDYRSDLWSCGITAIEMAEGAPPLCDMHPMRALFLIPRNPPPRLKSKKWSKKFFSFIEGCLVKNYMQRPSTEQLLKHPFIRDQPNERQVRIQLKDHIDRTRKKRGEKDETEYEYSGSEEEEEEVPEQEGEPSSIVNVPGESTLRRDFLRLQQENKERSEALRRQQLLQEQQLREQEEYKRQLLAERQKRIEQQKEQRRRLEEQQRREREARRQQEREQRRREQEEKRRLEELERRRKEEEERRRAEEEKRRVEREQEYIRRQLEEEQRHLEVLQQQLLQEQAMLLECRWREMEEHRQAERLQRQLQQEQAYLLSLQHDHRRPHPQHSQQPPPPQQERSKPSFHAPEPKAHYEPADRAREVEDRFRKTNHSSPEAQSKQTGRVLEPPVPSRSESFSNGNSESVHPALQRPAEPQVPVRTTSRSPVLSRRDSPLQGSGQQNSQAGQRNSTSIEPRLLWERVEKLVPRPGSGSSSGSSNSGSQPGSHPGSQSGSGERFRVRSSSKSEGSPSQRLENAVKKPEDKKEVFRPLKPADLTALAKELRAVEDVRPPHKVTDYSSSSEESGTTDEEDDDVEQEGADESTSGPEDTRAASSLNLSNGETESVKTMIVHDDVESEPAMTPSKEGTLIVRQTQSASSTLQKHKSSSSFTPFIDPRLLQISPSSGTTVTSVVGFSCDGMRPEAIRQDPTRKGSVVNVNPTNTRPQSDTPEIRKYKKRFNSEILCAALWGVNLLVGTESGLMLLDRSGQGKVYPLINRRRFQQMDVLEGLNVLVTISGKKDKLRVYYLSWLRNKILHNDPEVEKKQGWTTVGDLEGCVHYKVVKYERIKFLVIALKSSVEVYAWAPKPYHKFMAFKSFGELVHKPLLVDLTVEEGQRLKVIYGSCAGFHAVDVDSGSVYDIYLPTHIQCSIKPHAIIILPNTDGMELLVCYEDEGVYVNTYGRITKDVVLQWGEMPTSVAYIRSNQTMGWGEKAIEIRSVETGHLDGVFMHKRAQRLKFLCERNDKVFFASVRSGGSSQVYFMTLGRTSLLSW
# Dual specificity mitogen-activated protein kinase kinase 1 (Homo sapiens), sequence (Q02750 whole entry): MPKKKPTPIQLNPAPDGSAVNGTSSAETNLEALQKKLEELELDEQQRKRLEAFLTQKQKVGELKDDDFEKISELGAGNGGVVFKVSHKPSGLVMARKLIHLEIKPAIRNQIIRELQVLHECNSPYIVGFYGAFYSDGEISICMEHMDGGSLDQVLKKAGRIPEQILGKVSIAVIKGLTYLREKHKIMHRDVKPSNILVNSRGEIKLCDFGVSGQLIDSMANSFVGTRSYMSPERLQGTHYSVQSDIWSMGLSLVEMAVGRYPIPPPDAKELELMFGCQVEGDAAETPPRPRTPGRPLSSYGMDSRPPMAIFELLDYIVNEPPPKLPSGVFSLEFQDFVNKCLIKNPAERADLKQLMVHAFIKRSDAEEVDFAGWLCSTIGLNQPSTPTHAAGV
SMILES,inhibition [1],inhibition [2],inhibition [3],inhibition [4],inhibition [5],inhibition [6],inhibition [7],inhibition [8],inhibition [9],inhibition [10]
CCc1ccc(Oc2nccc(-c3c(-c4ccc(F)cc4)ncn3C3CCNCC3)n2)cc1,11.4%,3.92%,8.98%,4.83%,12.1%,3.84%,5.43%,5.44%,5.88%,0.4%
Fc1ccc(-c2ncn(C3CCNCC3)c2-c2ccnc(Oc3ccc4c(c3)OCO4)n2)cc1,7.72%,4.99%,8.82%,5.95%,12%,4.76%,8.51%,6.72%,10.8%,-1.94%
O=C(Nc1n[nH]c2nc(-c3ccco3)ccc12)C1CC1,32.1%,-0.04%,0.75%,3.07%,18.1%,1.17%,1.95%,0%,-0.23%,0.08%
C/C(Nc1ccc(S(N)(=O)=O)cc1)=C1/C(=O)Nc2ccccc21,88.3%,-1.13%,0.96%,34.1%,85.3%,10.2%,55.3%,3.63%,42.3%,-1.9%
COc1cc(C)c(N(C)C(=O)CN(C)C)cc1Nc1nc(Nc2cccc(F)c2C(N)=O)c2cc[nH]c2n1,4.77%,2.7%,4.56%,2.85%,1.74%,4.57%,4.81%,5.2%,4.32%,-0.43%
CCN(CC)Cc1ccc(Nc2nccc(-c3cnn4ncccc34)n2)cc1,20.4%,3.09%,13.1%,5.68%,17%,1.35%,15.9%,5.43%,9.79%,-1.89%
CNC(=O)c1cncc(/C=C/c2c(C)cccc2C)c1,7.57%,-0.07%,0.41%,1.75%,3.59%,2.23%,3.51%,2.27%,2.73%,0.91%
NC(=O)c1cc(-c2ccc(F)cc2)cc(-c2ccncc2)c1N,9.21%,5.61%,3.83%,4.49%,10%,3.76%,5.59%,4.31%,5.48%,-2.72%
C[C@@H](Oc1cc(-n2cnc3ccc(OC4CCN(C)CC4)cc32)sc1C(N)=O)c1ccccc1Cl,7.81%,1.83%,2.54%,6.26%,5.92%,4.68%,19.5%,6.85%,13.4%,-3.27%
Fc1ccc(-c2c(-c3ccncc3)nc3n2CCS3)cc1,10.8%,3.75%,4.29%,4.97%,9.56%,1.09%,2.38%,1.69%,3.46%,-0.47%
NCc1ccc(-n2c(-c3nonc3N)nc3cnccc32)cc1,20.3%,8.09%,8.5%,11.2%,16.3%,9.89%,19.6%,10.2%,13.1%,0.95%
Cc1ccc(C(=O)NC(C)C)cc1-c1ccc(C(=O)NCC2CC2)cc1,1.81%,-2.99%,-1.83%,-3.61%,-1.09%,-3.24%,-3.63%,-4.19%,-4.98%,2.16%
Cc1ccc(C(=O)NC2CCC2)cc1-c1ccc(C(=O)NCC2CC2)cc1,3.8%,2.81%,2.71%,5.5%,4.67%,3.29%,1.77%,1.04%,1.53%,-3.48%
CN(C)c1ccc2c(c1)/C(=C/Nc1ccc(S(N)(=O)=O)cc1)C(=O)N2,70%,2.52%,6.25%,18.1%,63.6%,44.2%,71.7%,32.3%,68%,0.49%
O=C(Nc1n[nH]c2cc(-c3ccccc3)ccc12)C1CC1,74.2%,4.67%,3.62%,21.4%,64.5%,4.78%,6.38%,5.18%,6.35%,-2.61%
NS(=O)(=O)c1ccc(N/N=C2\C(=O)Nc3ccc(C(=O)NCCCn4ccnc4)cc32)cc1,52.1%,10.7%,38%,9.83%,41.5%,28.6%,75.5%,22.2%,70%,-0.28%
CCc1nccc2c1nc(-c1nonc1N)n2CC,6.31%,1.12%,1.54%,3.5%,3.84%,-1.14%,-0.39%,–,–,-1.4%

SMILES,inhibition [1],inhibition [2],inhibition [3],inhibition [4],inhibition [5],inhibition [6],inhibition [7],inhibition [8],inhibition [9],inhibition [10]
Fc1ccc(-c2ncn(C3CCNCC3)c2-c2ccnc(Oc3ccc(F)c(F)c3)n2)cc1,10.9%,3.03%,3.8%,8.56%,12%,7.1%,7.9%,10.2%,9.55%,1.93%
N#Cc1ccc(Oc2nccc(-c3c(-c4ccc(F)cc4)ncn3C3CCNCC3)n2)cc1,5.64%,4.35%,3.84%,6.9%,7.67%,3.35%,4.07%,5.75%,4.78%,-1.67%
CN(c1ccc(NC(=O)Nc2c(Cl)cccc2Cl)cc1)c1ccnc(Nc2cccc(CS(C)(=O)=O)c2)n1,73.4%,5.73%,5.34%,21.2%,64.5%,8.06%,17.4%,8.37%,11.5%,0.39%
CN1CCN(CCCNc2nc3ccc(Oc4ccc(NC(=O)Nc5cc(C(F)(F)F)ccc5F)cc4)cc3[nH]2)CC1,2.12%,2.3%,1.94%,1.67%,1.26%,3.59%,3.57%,2.61%,3.55%,1.41%
Fc1ccc(-c2ncn(CCCN3CCOCC3)c2-c2ccncc2)cc1,5.83%,-0.25%,0.32%,1.73%,2.89%,1.3%,4.22%,-0.13%,2.5%,0.94%
COc1ccc2cc(-c3c(-c4ccncc4)nc(-c4ccc([S+](C)[O-])cc4C)n3C)ccc2c1 (stereo not drawn),17.7%,-0.9%,-1.09%,0.1%,12.5%,-2.13%,7.66%,-0.9%,17.3%,0.68%
C#Cc1cccc(Nc2ncnc3ccc(OCCCCNCCS(C)(=O)=O)cc23)c1,19.6%,6.88%,4.96%,9.17%,17.6%,4.35%,7.8%,5.45%,7.49%,-2.14%
CS(=O)(=O)CCNCc1cc(-c2cc3c(Nc4ccc(OCc5cccc(F)c5)c(Cl)c4)ncnc3s2)cs1,10.3%,4.54%,5.74%,6.33%,8.36%,4.99%,6.28%,6.59%,6.16%,-2.65%
Fc1ccc(-c2nc3n(c2-c2ccncc2)CCS3)cc1,18.3%,5.23%,5.11%,6.96%,14%,3.57%,4.41%,3.46%,3.73%,-1.69%
COc1cc2ncn(-c3cc(OCCc4ccccc4)c(C(N)=O)s3)c2cc1OC,26.2%,3.24%,2.39%,5.52%,18.8%,2.99%,13.6%,2.95%,11%,-1.7%
O=C(Nc1ccc(Oc2ccc3[nH]c(NC(=O)c4ccccc4)nc3c2)cc1)Nc1cc(C(F)(F)F)ccc1F,5.89%,2.91%,2.61%,3.26%,4.54%,5.74%,10.6%,5.74%,8.42%,0.36%
CCS(=O)(=O)c1ccc(OC)c(Nc2ncc(-c3ccccc3Cl)o2)c1,24.2%,-0.28%,0.4%,4.25%,22.4%,1.96%,5.89%,1.11%,2.6%,1.19%
COc1cc2ncn(-c3cc(OCc4ccccc4C(F)(F)F)c(C(C)=O)s3)c2cc1OC,8.16%,3.88%,3.7%,5%,8.55%,3.51%,3.86%,3.42%,7.42%,-0.47%
NC(=O)Cc1ccccc1Oc1nccc(-c2c(-c3ccc(F)cc3)ncn2C2CCNCC2)n1,6.68%,2.01%,2.53%,4.37%,6.95%,1.4%,3.79%,2.69%,4.24%,-0.95%
O=C(NCC1CC1)c1ccc(-c2cccc(C(=O)NC3CC3)c2)cc1,2.03%,3.01%,1.66%,2.89%,-1.8%,4.49%,5.3%,4.78%,3.31%,-2.14%
CCS(=O)(=O)c1ccc(OC)c(Nc2ncc(-c3cccc(-c4ccccc4F)c3)o2)c1,7.49%,-1.1%,-0.23%,1.27%,6.72%,-0.24%,0.6%,0.7%,-0.3%,0.48%
c1ccc(-c2n[nH]cc2-c2ccnc(-c3ccc(OCCN4CCOCC4)cc3)c2)nc1,77.5%,-0.91%,-0.3%,20.2%,69.2%,1.73%,2.13%,2.06%,0.12%,5.82%
